Assay outcomes: PubChem, National Center for Advancing Translational Sciences (NCATS)
MCF10A rereplic = inducers of DNA re-replication in MCF 10A breast cells. MCF 10A DNA re-replication, Hoechst nuclear intensity, 48 h. Potency, µM (doses to about 46.1 µM), inactives show at the highest dose activity, positive = re-replication, actives largely listed as activators. hit rate 2.9% among 350,000. AID 624296; further: potency means the concentration at half of the fitted maximal effect; % of control where 0% means no effect; nearly all actives have a fitted effect of over 50% in size
KB-V1 cytotox = kills drug-selected multidrug resistant KB-V1 cells. KB-V1 MDR cells viability, CellTiter-Glo, 72 h. Potency, µM (highest dose often 46.1 µM), usual class: cytotoxic. hit rate 3.4% among 400,000; further: potency means the concentration at half of the fitted maximal effect; on the % scale 0 is the no-effect control and ±100 the full control effect; nearly all actives have a fitted effect of over 60% in size
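KB-V1, DMEM (no phenol red) + 10% FBS; cpd pin-transferred, titration series; 72 h, 37 degrees C; CellTiter-Glo, luminescence. Data normalized, curve-fit.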
ASM inhibitor = blocks human secretory acid sphingomyelinase; P17405; placental ASM, HMU-PC fluorogenic substrate, 60 min; Potency, µM (titrated, usually from 57.5 µM), for inactives: top-dose activity change, negative = inhibition, actives largely listed as inhibitors; hit rate 0.006% among 340,000; AID 504937; further: potency means the concentration at half of the fitted maximal effect
Target sequence (P17405 47-631 limits assumed): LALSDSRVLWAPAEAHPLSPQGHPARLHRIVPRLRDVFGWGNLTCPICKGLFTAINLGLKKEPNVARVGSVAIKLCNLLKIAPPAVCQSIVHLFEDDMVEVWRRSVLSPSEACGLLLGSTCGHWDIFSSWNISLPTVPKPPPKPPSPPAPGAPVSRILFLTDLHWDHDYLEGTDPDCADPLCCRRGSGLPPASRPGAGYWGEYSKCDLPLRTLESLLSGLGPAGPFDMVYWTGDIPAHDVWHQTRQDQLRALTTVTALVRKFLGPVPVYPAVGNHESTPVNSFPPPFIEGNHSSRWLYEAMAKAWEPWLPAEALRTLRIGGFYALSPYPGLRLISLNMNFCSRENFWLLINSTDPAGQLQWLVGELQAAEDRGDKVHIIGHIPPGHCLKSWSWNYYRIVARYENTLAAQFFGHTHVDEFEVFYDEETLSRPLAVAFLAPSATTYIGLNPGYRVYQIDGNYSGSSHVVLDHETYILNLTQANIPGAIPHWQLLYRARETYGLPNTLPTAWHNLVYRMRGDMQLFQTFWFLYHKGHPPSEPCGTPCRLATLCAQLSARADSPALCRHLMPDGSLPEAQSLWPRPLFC
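Fluorogenic HMU-PC substrate (9 uM final) is turned over by placental ASM in 60 min at 37 C after a 10 min compound preincubation. Reaction ended by alkaline stop (pH 10), with fluorescence read at 386/447 nm.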
SW480 rereplic = inducers of DNA re-replication in SW480 colon cancer cells; SW480 DNA re-replication, Hoechst DNA content imaging, 48 h; Potency, µM (doses to about 46.1 µM), for inactives: top-dose re-replication activation, most hits filed as activators; hit rate 1.8% among 340,000; AID 624297; further: potency means the concentration at half of the fitted maximal effect; % of control where 0% means no effect; nearly all actives have a fitted effect of over 55% in size
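Treated cells incubate 48 hr (37 C, 5% CO2), are stained 40 min with Hoechst, and nuclear fluorescence is enumerated; a rise in nuclei with high DNA signal marks re-replication.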
Giardia kill = kills Giardia lamblia; Giardia lamblia trophozoite viability; activity change, % at 7.66 µM, hits read low; hit rate 0.15% among 340,000; in the data active means activity change below about -80%; inconclusive means between about -30% and that limit;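 further: parasites exposed to compound for two days anaerobically before the ATP read; on the % scale 0 is the no-effect control and ±100 the full control effect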
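Giardia trophozoites, 100 cells per well, were exposed to compounds for 48 hrs at 37 deg C under anaerobic conditions; viability was then read as ATP content by bioluminescence after 15-30 min at room temperature.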
KB-3-1 tox = KB-3-1 parental cell cytotoxicity; KB-3-1 viability, CellTiter-Glo ATP luminescence, 72 h; Potency, µM (series often up to 46.1 µM), usual class: cytotoxic; hit rate 1.4% among 400,000; further: potency means the concentration at half of the fitted maximal effect; on the % scale 0 is the no-effect control and ±100 the full control effect; nearly all actives have a fitted effect of over 60% in size
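KB-3-1 cells, DMEM (no phenol red) + 10% FBS; compound by pin transfer, 72 h, 37 °C. Readout: CellTiter-Glo luminescence after 10 min. Data normalized, curve-fitted.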
The depositor's hits bear a star; i = inactive; ? = inconclusive; nt = no result shown; [ ] = remark or other dose. Most compounds without a hit are left out; they make up all but 6.9% or so of the library. Unless noted, the call rests on the fitted dose curve; in most records, active means well fitted curve in the direction sought with a large enough effect; inconclusive means small, poorly fitted or top-dose-only effect, or another doubt; inactive means no such curve, though single readings can be large; an effect the other way counts as inactive or inconclusive.

SMILES	MCF10A rereplic	KB-V1 cytotox	ASM inhibitor	SW480 rereplic	Giardia kill	KB-3-1 tox
N#CCSc1nc(Nc2ccc3c(c2)OCO3)c2ccccc2n1	?	15µM*	-14%	1%	-16	i
COc1ccc(C2CC(c3ccccc3)=NN2C(=O)COC(=O)c2cccc(S(=O)(=O)N(C)C)c2)cc1 (centres undefined)	-1%	3.7µM*	-2%	-1%	13	i
Cc1ccc(-c2nc3sc(C(N)=O)c(N)c3c3c2CCCC3)cc1	5.2µM*	?	333%	16µM*	-3	i
CCC(c1nnnn1C(C)(C)C)N1CCN(c2cc(Cl)ccc2C)CC1 (centres undefined)	13µM*	i	-5%	?	-21	i
CC(C)c1ccc(-c2noc(SCC(=O)N3CCCCC3C)n2)cc1 (centres undefined)	nt	i	nt	nt	nt	i
O=C(Cc1ccccc1F)Nc1nc2ccccc2[nH]1	4%	i	1%	11%	5	i
O=P(OC1CCCCC1)(OC1CCCCC1)C(O)c1ccccc1 (centres undefined)	1%	9.2µM*	0%	-11%	13	i
O=C1c2ccccc2C(=O)N1CCCc1c[nH]c2ccccc12	?	21µM*	-2%	26%	-7	i
CCN(C(=O)COC(=O)/C=C/c1cccc(Br)c1)C1CCS(=O)(=O)C1 (centres undefined)	?	i	0%	?	-7	i
O=C(C1CCN(S(=O)(=O)c2cccs2)CC1)N1CCCCC1	3%	i	-2%	-16%	-3	i
Brc1ccc2c(c1)C(c1cccs1)=NNC(c1cccnc1)=N2	3%	21µM*	-16%	-3%	9	i
Cc1ccc(C(=O)Nc2ccc3ncccc3c2)cc1	9%	i	-5%	16%	-85*	i
Cc1ccc(C)c(N2CCN(C(=O)CN3C(=O)COc4ccc(S(=O)(=O)N5CCC(C)CC5)cc43)CC2)c1	nt	?	nt	nt	nt	i
CCOCCCNC(=O)C(=O)Nc1c2c(nn1-c1ccc(OC)cc1)CSC2	nt	i	nt	nt	nt	i
Cc1ccccc1C(=O)Nc1cccc(NC(=O)c2ccc(C(C)(C)C)cc2)c1	nt	i	nt	nt	nt	?
NC(=O)COC(=O)c1cc([N+](=O)[O-])ccc1NCCO	9%	i	-4%	-4%	2	i
COC(=O)c1cc2oc3ccccc3c2n1CC(=O)Nc1cc(OC)cc(OC)c1	nt	i	nt	nt	nt	i
Cc1cc(Nc2cccc(Cl)c2)c2ccccc2n1	14%	?	0%	-5%	-4	i
CCOc1ccc(CCNC(=O)CN2C(=O)COc3ccc(S(=O)(=O)N4CCCCCC4)cc32)cc1	nt	9.2µM*	nt	nt	nt	i
Cc1c(C(=O)OCC(C)C)[nH]c2c1C(=O)CC(c1cccs1)C2 (centres undefined)	?	?	-1%	3.7µM*	-4	?
COc1cc(NC(=O)c2ccc([N+](=O)[O-])o2)ccc1NC(=O)c1cccs1	?	i	-4%	6.5µM*	-102*	?
CC(C)C[C@@H](NC(=O)[C@@H](Cc1ccccc1)NC(=O)c1cnccn1)B(O)O	57%	nt	nt	0.0042µM*	nt	nt
COc1ccc(C(=O)Nn2c(SCC(=O)NCc3ccco3)nc3ccccc3c2=O)cc1	1%	?	-7%	-2%	-16	?
CCc1nnc2c3ccccc3nc(Nc3ccc(F)c(Cl)c3)n12	nt	?	nt	nt	nt	i
COc1ccc(-c2csc(N(CC3CCCO3)C(=O)c3ccc(C)cc3)n2)cc1 (centres undefined)	-1%	3.7µM*	-7%	-2%	-1	?
O=C1NC(=Nc2ccccc2)S/C1=C\c1cccn1-c1ccccc1	6.5µM*	4.6µM*	-12%	6.5µM*	-21	5.2µM*
O=C(COC(=O)C1CCCCC1)Nc1cccc(Br)c1	14%	i	-2%	-1%	-7	i
CCOCCCNC(=S)N1CCCN(c2nc3c(C)c(C)ccc3cc2C#N)CC1	2%	i	135%	?	-12	i
